Compound activity deposited in PubChem BioAssay by Broad Institute.
Only some compounds are listed: those with a hit (about 4% of all), similar ones and a draw of the others.
EBV LMP1 NFkB – EBV LMP1-driven NF-kappaB luciferase reporter inhibitors, primary screen, cell-based, luminescence, single point. LMP1-induced NF-kappaB luciferase reporter cells. inhibition, % at 12.5 µM. 350,000 tested, 0.69% active. AID 504558, 2011; in the data active = inhibition above about 41%; inconclusive = no clear call, values can overlap the other calls;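 also: 0% = neutral control wells and 100% = reference inhibitor control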
Wnt bcat act – Wnt/beta-catenin pathway activators, primary screen, cell-based, plate reader, single point; Wnt/beta-catenin reporter cell assay, activator; activation, % at 9.35 µM; 300,000 tested, 1.2% active; AID 743398, 2014; in the data active = activation above about 30%, passing the limit was not always enough; inconclusive = no clear call, values can overlap the other calls;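 also: 0% = neutral control wells and 100% = positive control wells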
MITF act – activators of MITF-driven TRPM1 promoter reporter, primary screen, cell-based, SK-MEL-5, luciferase, single point; SK-MEL-5 TRPM1-promoter luciferase, 24 h; % of positive control, neutral wells = 0; activation, % at 12.5 µM; 300,000 tested, 0.75% active;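 active = mean activation of at least 80% with every replicate also reaching 80%; inconclusive = mean reaches 80% but some replicate falls short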;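 also: 0% = neutral control wells and 100% = parthenolide positive control wells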
TRPM1 prom inh – inhibitors of MITF-dependent TRPM1 promoter reporter, primary screen, cell-based, SK-MEL-5, single point, luciferase; SK-MEL-5 TRPM1 promoter luciferase, 24 h; inhibition, % at 12.5 µM; 330,000 tested, 0.83% active;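 active = mean inhibition across replicates of 60% or more, whatever share of single replicates reaches that level; inconclusive = some that reach 60%, reason not given; inactive = mean inhibition across replicates below 60%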
Statin myotox sup – suppressors of statin myotoxicity in C2C12 myotubes, primary screen, cell-based, single point, plate reader; C2C12 myotubes + simvastatin, ATP luminescence, 48 h; scaled: DMSO 0, geranylgeraniol control 100; rescue of ATP level, % at 7.49 µM; 330,000 tested, 0.78% active; AID 602340, 2012;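 active = mean ATP rescue above about 67%, or every replicate alone reaching that limit, limit read from the data, passing the limit was not always enough; inconclusive = no clear call, values can overlap the other calls; inactive = mean under the limit and some replicate under it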;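 also: myotubes were challenged with 10 µM simvastatin during compound exposure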
esBAF inh – Bmi1 luciferase reporter increase in mESCs, primary screen, esBAF inhibitor project, mouse ES cells, Bmi1 luciferase knock-in, single point; 24 h; 100% = twice the neutral-well signal; reporter increase, % at 12.5 µM; 350,000 tested, 2% active; AID 602393, 2012; in the data active = activation above about 40%; inconclusive = no clear call, values can overlap the other calls;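 also: 0% = median of the plate's neutral control wells and 100% = double that signal; a rise in the Bmi1 reporter signal indicates esBAF inhibition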
* marks the source's active call; other numbers are inactive results; ? = inconclusive; nt = no result given.

SMILES	EBV LMP1 NFkB	Wnt bcat act	MITF act	TRPM1 prom inh	Statin myotox sup	esBAF inh
Cc1ccc(S(=O)(=O)NC(CC(C)C)C(=O)NCC(c2ccco2)N2CCCCC2)cc1 (stereo not given)	49*	nt	-57	59	-7	-53
CCC/C=C1/CCCOC(C(=O)NCCNCCO)(C(F)(F)F)C1 (stereo not given)	-4	0	2	0	-4	12
O=C(/C=C\N1CCOCC1)c1ccc(Br)cc1	-22	10	13	-15	24	47*
Cc1cccc(C(O)c2ncc(-c3ccc(F)cc3)[nH]2)c1C (stereo not given)	nt	-3	nt	nt	-5	6
CC1CCc2c(C(=O)Nc3nccs3)csc2C1 (stereo not given)	-22	21	75	-66	nt	58*
COc1cccc(-c2cnc3c(c2)C(=O)N([C@H](C)CO)C[C@H](C)[C@H](CN(C)Cc2cccc(C)c2)O3)c1	nt	nt	nt	nt	117*	-4
COc1ccc(C(=O)/C=C/Nc2cc(C)on2)c(OC)c1	-3	nt	nt	-27	3	66*
CCN(CC(=O)Nc1c(F)cccc1F)C(=O)c1cccn1C	1	2	nt	nt	-2	-1
Cc1nn(-c2ccccc2)c(C)c1C(=O)OCC(=O)Nc1ccccc1C(F)(F)F	-8	13	28	-23	6	46*
Cn1cnnc1SCC(=O)Nc1ccc2nc(SCc3ccccc3F)sc2c1	-36	25	106*	-105	13	64*
COC(=O)c1c(NC(=O)CSc2nnnn2-c2ccccc2)sc2c1CCCC2	6	nt	-4	4	-9	-9
CCc1ccccc1NC(=O)COc1ccc2c(c1)OCO2	-1	5	34	-38	nt	nt
Cc1cccc(NC(=O)c2cc(-c3ccc(C)c(C)c3O)n[nH]2)c1	-16	16	51	-53	-15	43*
COc1ccc(NC(=O)COC(=O)c2ccc3ccccc3n2)c(OC)c1	-5	-1	-19	19	23	-4
O=C(/C=C/c1ccccc1)NC(=S)NNC(=O)Cc1cccs1	-35	nt	-11	6	104*	1
C=C(C)Cn1c(=S)[nH]c2ccccc2c1=O	-5	0	8	-6	144*	1
Cc1cccc(CS(=O)(=O)c2ncc(Cl)c(C(=O)NCc3ccccc3)n2)c1	-8	-1	-85	87*	-28	-8
C[C@@H]1CN([C@@H](C)CO)C(=O)c2cccc(NC(=O)Nc3ccc(F)cc3)c2O[C@H]1CN(C)S(=O)(=O)c1ccccc1	nt	nt	nt	nt	-4	1
O=[N+]([O-])c1ccc2cn(-c3ccccc3)nc2c1	-38	26	54	-51	-2	61*
CC(C)(C)C1=C[C@@H](CO)C[C@@H](CO)C1	6	-2	1	-1	4	7
Clc1ccc(-c2csc(N/N=C\c3cccnc3)n2)cc1	3	nt	36	-31	nt	nt
C=C(CCC(=O)c1ccccc1)C(=O)c1ccccc1	6	60*	-5	2	nt	nt
CCCCOP(=O)(c1ccc(N(C)C)cc1)C(O)c1ccc(C(C)C)cc1 (stereo not given)	8	-2	5	-5	10	0
Cc1nc2cc(CO)ccc2n1C	-4	nt	nt	0	-1	-2
COc1ccc(Cl)cc1NC(=S)Nc1ccccc1F	-4	1	-2	3	-14	2
SMILES	EBV LMP1 NFkB	Wnt bcat act	MITF act	TRPM1 prom inh	Statin myotox sup	esBAF inh
CC(=O)N(C)C[C@H]1Oc2ncc(/C=C/c3ccccc3)cc2C(=O)N([C@@H](C)CO)C[C@@H]1C	nt	nt	nt	nt	25	0
COc1ccc(OC)c(-c2nnc3n2N=C(c2ccc(OC)c(OC4CCCC4)c2)CS3)c1	48*	-9	-76	78*	-51	-5
O=C(c1ccco1)N(CCCN1CCOCC1)c1nc(-c2ccc(F)cc2)cs1	-9	nt	4	-4	-18	-5
Cc1ccccc1-c1nsc(SCC(=O)Nc2ccc3c(c2)OCO3)n1	-17	nt	15	-17	nt	nt
CCn1c(COc2ccccc2OC)nc2ccccc21	6	2	39	-44	-1	?
CNC(=O)[C@H](C)[C@@H]1C[C@@]1(C)[C@@H](NC(=O)OCc1ccccc1)c1ccccc1	3	2	-3	3	0	-9
O=C(Nc1cccc2ccccc12)C12CC3CC(C1)CC(n1cnc([N+](=O)[O-])n1)(C3)C2	3	-3	nt	21	69*	-7
Cc1cc(C(=O)N/N=C/C=C/c2ccc3c(c2)OCO3)n[nH]1	7	nt	18	-20	-5	15
CC1=C(C(=O)Nc2ccccn2)C(c2ccc(Cl)cc2)NC(=S)N1 (stereo not given)	-24	2	38	-36	-18	44*
CCN1CCN(c2ccc(NC(=O)c3ccc(Br)o3)cc2)CC1	-20	12	79	-72	-6	20
CC(C)(C)c1csc(NC(=O)c2cccs2)n1	-21	nt	51	-46	-4	103*
O=c1[nH]c(COc2ccccc2)nc2ccccc12	-7	24	?	-69	-15	?
O=c1c2c(nc3c(-c4ccc(Cl)cc4)c[nH]n13)CCCC2	53*	-27	-45	44	nt	nt
Cc1ccc(-c2nc3c(c(=O)c4ccccc4n3C)c(=O)n2Cc2ccco2)cc1	4	12	nt	12	nt	nt
Cc1ccccc1NC(=O)c1ccc2c(c1)OCCO2	14	nt	67	-65	-14	47*
CCNc1ccc(Br)cc(C(=O)/C=C/c2ccccc2Cl)c1=O	83*	nt	-31	31	12	5
CC1=NOC(=O)/C1=C\c1ccc(-c2ccccc2Br)o1	5	4	-88	89*	nt	nt
CC(/C=C/c1ccc(N(C)C)cc1)=N/N=C1/NC(=O)CC(C(=O)Nc2ccc(Cl)cc2)S1 (stereo not given)	-16	nt	30	-30	nt	nt
COc1ccc(CC(=O)Nc2ccc(-c3cn4ccccc4n3)cc2)cc1	0	nt	39	-33	111*	31
CC(C)CNC(=O)c1cc(-c2ccc3c(c2)OCO3)on1	-8	35*	nt	nt	8	3
O=C1CCC[C@@H]2Cc3nc4ccc(O)cc4cc3[C@@H]3CCN1[C@H]23	-5	0	8	-9	7	15
COc1cc(C(=O)NCC(=O)N2CCN(S(=O)(=O)c3ccccc3C(F)(F)F)CC2)cc(OC)c1OC	0	-5	-1	3	-15	2
Cc1csc(NC(=O)Cc2c(F)cccc2Cl)n1	-15	22	nt	-41	0	62*
CSc1nc(-c2ccccc2)nn1S(=O)(=O)c1ccccc1	-5	2	2	-1	5	8
Fc1ccc(NC(=S)Nc2ccc(Cl)cc2)cc1	-3	6	-3	1	nt	nt
